DT40 TDP1 no CPT: qHTS for Inhibitors of human tyrosyl-DNA phosphodiesterase 1 (TDP1): qHTS in cells in absence of CPT; DT40 Tdp1-/- hTDP1 cells, no CPT, ATP luminescence, 48 h; 420,000 tested, 15% active; Potency, µM (top dose mostly 46.2 µM), without a hit: top-dose activity change, negative = growth inhibition, most hits filed as inhibitors; further: on the % scale 0 is the no-effect control and ±100 the full control effect; nearly all actives have a fitted effect of over 55% in size
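Seeded 400 DT40-hTDP1 cells/well (vehicle DMSO, no 20 nM CPT); pinned compounds; ≥48 hr at 37 °C; CellTiter-Glo luminescence as viability measure.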
TDP1 cell CPT: qHTS for Inhibitors of human tyrosyl-DNA phosphodiesterase 1 (TDP1): qHTS in cells in presence of CPT. Potency, µM (highest dose often 46.2 µM), for the others: at the top dose activity change, negative = growth inhibition, actives largely listed as inhibitors. chicken DT40 Tdp1-/-;hTDP1 cells + 20 nM CPT, ATP luminescence, 48 h. AID 686979, 2013. 420,000 tested, 12% active; further: on the % scale 0 is the no-effect control and ±100 the full control effect; nearly all actives have a fitted effect of over 55% in size
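Cell growth measured by CellTiter-Glo luminescence after a minimum 48 h, 37 C compound exposure with 20 nM CPT in Tdp1-knockout DT40 cells stably expressing hTDP1, seeded 400/well; qHTS titration format.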
HepG2 tox: qHTS for Inhibitors of TGF-b: Cytotox Counterscreen. HepG2 CAGA-GFP viability, ATP luminescence, 18 h. Potency, µM (titrated, usually from 46.1 µM), for inactives: top-dose activity change, negative = cytotoxicity, actives largely listed as cytotoxic. 410,000 tested, 0.76% active. AID 588856, 2011
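CellTiter-Glo luminescence gave cytotoxicity after 18 hours at 37 degrees C. The cells were HepG2 CAGA-GFP in 1% FBS DMEM, stimulated with 500 pg/mL TGF-beta after compound addition. %Activity was normalised to no-cell wells (complete cell-killing) and DMSO (no toxicity), and curves were fitted and classified.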
HT1080 IDH1KD tx: qHTS for induction of synthetic lethality in tumor cells producing 2HG: qHTS for the HT-1080-IDH1KD cell line; Potency, µM (doses to about 46.1 µM), without a hit: at the top dose activity, negative = toxicity, hits mostly cytotoxic; AID 686971, 2013; 360,000 tested, 2% active; HT-1080 IDH1 knockdown viability, ATP luminescence, 48 h;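 further: 0% = DMSO wells and -100% = cell-free medium wells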
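HT-1080-IDH1KD cells (IDH1 knocked down), 750/well in RPMI with 5% FBS, treated with compound 48 h at 37 degrees C. Viability by CellTiter-Glo luminescence, normalised to DMSO and no-cell wells; concentration-response curves classed.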
TGFb inhibitor: qHTS for Inhibitors of TGF-b | HepG2 CAGA-GFP TGF-b/SMAD3 reporter, GFP fluorescence, 18 h; TGF-beta stimulated, 500 pg/mL final | AID 588855, 2011 | Potency, µM (top dose mostly 46.1 µM), for the others: at the highest dose activity, negative = inhibition, most hits filed as inhibitors | 410,000 tested, 1.2% active; further: on the % scale 0 is the no-effect control and ±100 the full control effect; nearly all actives have a fitted effect of over 65% in size
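GFP signal (ex488/em500-530) from TGF-beta-stimulated HEPG2 CAGA-GFP cells, 500 pg/mL final, 18 h at 37 degrees C in DMEM plus 1% FBS, normalized to unstimulated and DMSO-stimulated controls.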
HT1080-NT tox: qHTS for induction of synthetic lethality in tumor cells producing 2HG: qHTS for the HT-1080-NT fibrosarcoma cell line; HT-1080-NT fibrosarcoma viability, CellTiter-Glo ATP luminescence, 48 h; Potency, µM (series often up to 46.1 µM), without a hit: at the highest dose activity, negative = less viability, hits mostly cytotoxic; 360,000 tested, 1.6% active; AID 686970, 2013;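 further: NT is the 2HG producing partner of a matched IDH1 knockdown line; 0% = DMSO-treated cells and -100% = media-only wells without cells; nearly all actives have a fitted effect of over 55% in size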
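Compounds were tested in concentration-response format on HT-1080-NT cells for 48 hours at 37 degrees C. Cell viability came from CellTiter-Glo luminescence; curves were classified by r2, response magnitude and activity.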
* hit, by the source's call; ? = inconclusive; . = not tested or not shown. A selection: hits, their analogues and other compounds. The true share with any hit is near 17%. The call rests on the fitted dose curve; in most records, active means well fitted curve in the direction sought with a large enough effect; inconclusive means small, poorly fitted or top-dose-only effect, or another doubt; inactive means no such curve, though single readings can be large; an effect the other way counts as inactive or inconclusive. Potency means the concentration at half of the fitted maximal effect.

SMILES	DT40 TDP1 no CPT	TDP1 cell CPT	HepG2 tox	HT1080 IDH1KD tx	TGFb inhibitor	HT1080-NT tox
Cn1ncc2c(Nc3cccc([N+](=O)[O-])c3)ncnc21	?	-19.5%	0.9%	10.7%	10.8%	15.8%
Cn1c2ccccc2c(=O)c2c(=O)n(Cc3ccco3)c(-c3ccc(F)cc3)nc21	?	-18.7%	20µM*	?	-12.9%	-28.6%
CCCCn1c(=O)c2c(nc3n2CCCN3Cc2ccccc2)n(C)c1=O	23.1µM*	?	-13.7%	21.6%	0.0%	19.3%
COC(=O)[C@@]12OC[C@]34[C@H]([C@@H](O)[C@@H]1O)[C@@]1(C)C(=O)C(O[C@@H]5OC(CO)[C@@H](O)[C@@H](O)[C@@H]5O)=C[C@@H](C)[C@@H]1C[C@H]3OC(=O)[C@H](OC(=O)/C=C(\C)C(C)(C)OC(C)=O)[C@@H]24 (stereo partly specified)	3.26µM*	5.17µM*	-26.7%	?	?	?
O=C(O)c1ccc(N/N=C/c2ccc(OC(=O)c3ccccc3Cl)cc2)cc1	-18.4%	0.6%	3.1%	-9.3%	18.4%	-4.9%
O=C(c1cc2sccc2n1Cc1ccc(F)cc1)N1CCCc2ccccc21	23.1µM*	?	-6.2%	-24.7%	-2.6%	-12.0%
Cc1ccc(S(=O)(=O)NCCC2=CCCCC2)cc1	-25.7%	-7.7%	2.2%	-7.0%	-27.5%	4.3%
CC1(C(=O)Nc2cccc(Oc3ccccc3)c2)CCN1Cc1ccccc1OC(F)F (stereo unspecified)	?	?	-7.1%	-18.3%	-17.5%	-24.7%
Cc1ccc(SC2=C(Sc3ccc(C)cc3)C(=O)c3ccccc3C2=O)cc1	1.03µM*	0.92µM*	-8.9%	-1.8%	6.7%	3.2%
CN(C)CCOC(=O)NCC12CC3CC(CC(C3)C1)C2	-23.0%	-7.4%	-4.0%	-3.4%	-5.2%	-2.3%
O=C1C=C(NCC2CCCO2)CC(c2ccccc2)C1 (stereo unspecified)	-9.8%	-11.5%	-5.4%	12.4%	-17.4%	0.0%
Cc1nn(-c2ccccc2)c(C)c1[N+](=O)[O-]	-4.6%	-4.9%	-7.2%	3.5%	-11.9%	5.1%
CCc1ccc(NC(=O)CN(C)S(=O)(=O)c2ccc3c(c2)c(=O)n(C)c(=O)n3C)cc1	?	?	-20.6%	.	-29.4%	.
COc1ccc(CCNc2nc3c(-c4cccc(C(F)(F)F)c4)nnn3c3ccccc23)cc1OC	16.4µM*	?	0.9%	.	?	.
CC1(C(=O)Nc2ccc3[nH]ncc3c2)CCN1C(=O)Cc1ccc(-c2ccccc2)cc1 (stereo unspecified)	13µM*	16.4µM*	-30.0%	-22.1%	1.2%	?
Cc1ccc(Cl)cc1NC(=O)CN1CCN(S(=O)(=O)N2CCC(C)CC2)CC1	?	?	2.4%	2.7%	13.3%	27.1%
O=C(CSc1nc2ccccc2o1)N1N=C(c2cccs2)CC1c1ccc(F)cc1 (stereo unspecified)	?	?	8.6%	-0.9%	-12.2%	-0.4%
CCOC(=O)c1cccc(NC(=O)c2cc3c(-c4cccc(OC)c4)nn(C)c3s2)c1	16.4µM*	16.4µM*	2.6%	.	9.3%	.
COc1ccc(C(=O)NNC(=S)NC(=O)c2cccc([N+](=O)[O-])c2)cc1	18.4µM*	?	-24.4%	?	-14.9%	-21.0%

Screening results: PubChem, National Center for Advancing Translational Sciences (NCATS)
